# Compound activity (PubChem BioAssay)
# IL-1B inflam inh: inhibitors of inflammasome signaling (IL-1 beta secretion). activity change, % at 57.5 µM. 4.7% of 360,000 active. THP-1 LPS/ATP IL-1B secretion, AlphaLISA, 16 h; active compounds read low; in the data active = activity change below about -50%; inconclusive = mostly about -30% to -49%
#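 THP-1 cells pretreated 1 hr with compounds (up to 57.5 uM final), then stimulated with LPS (250 ng/mL final) plus ATP (1.25 mM final); secreted IL-1B measured by AlphaLISA after 16 hr, decreased signal indicating inhibition.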
# 12-LOX inh: blocks human arachidonate 12S-lipoxygenase | purified 12hLO, xylenol orange hydroperoxide absorbance | Potency, µM (titrated, usually from 108 µM), usual class: inhibitors | 1.1% of 580,000 active | AID 1671190 | P18054
# Target sequence (P18054 whole entry, looked up): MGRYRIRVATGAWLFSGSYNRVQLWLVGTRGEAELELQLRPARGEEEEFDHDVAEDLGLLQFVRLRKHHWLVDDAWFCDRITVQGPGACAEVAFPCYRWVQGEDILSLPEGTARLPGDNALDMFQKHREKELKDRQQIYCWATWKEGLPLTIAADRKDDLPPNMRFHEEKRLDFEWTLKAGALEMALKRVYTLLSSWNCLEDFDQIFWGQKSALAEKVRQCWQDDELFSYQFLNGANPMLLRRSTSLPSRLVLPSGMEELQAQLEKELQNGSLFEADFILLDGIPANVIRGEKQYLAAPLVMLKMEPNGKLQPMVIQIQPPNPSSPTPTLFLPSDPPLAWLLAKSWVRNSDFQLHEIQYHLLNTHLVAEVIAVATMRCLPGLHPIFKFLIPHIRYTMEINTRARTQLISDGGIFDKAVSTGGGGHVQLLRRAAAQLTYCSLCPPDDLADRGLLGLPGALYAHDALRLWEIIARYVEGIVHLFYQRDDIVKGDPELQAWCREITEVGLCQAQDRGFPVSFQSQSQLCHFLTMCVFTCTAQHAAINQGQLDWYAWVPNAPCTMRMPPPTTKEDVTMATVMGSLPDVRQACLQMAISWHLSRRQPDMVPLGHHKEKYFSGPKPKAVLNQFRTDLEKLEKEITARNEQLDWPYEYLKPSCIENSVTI
#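 Purified human 12hLO at 150 nM in 25 mM Hepes, 0.01% Triton X-100, pH 7.0, preincubated 15 min at room temperature with compound. Reaction started with 40 uM arachidonic acid, 30 min at room temperature. Hydroperoxide measured by Fe-xylenol orange, 573/405 nm absorbance ratio.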
# TDP1 cell noCPT: qHTS for Inhibitors of human tyrosyl-DNA phosphodiesterase 1 (TDP1): qHTS in cells in absence of CPT. DT40 Tdp1-/- hTDP1 cells, no CPT, ATP luminescence, 48 h. Potency, µM (series often up to 46.2 µM), usual class: inhibitors. 15% of 420,000 active; also: nearly all actives have a fitted effect of over 55% in size
#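 A cellular qHTS used chicken DT40 cells lacking endogenous Tdp1 but carrying stably transfected human TDP1. Compounds were applied without camptothecin, and cell growth kinetics were judged by ATP-dependent luminescence after ≥48 hr.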
# HT1080NT lethal: kills 2HG-producing HT-1080-NT fibrosarcoma cells; HT-1080-NT fibrosarcoma viability, CellTiter-Glo ATP luminescence, 48 h; Potency, µM (titrated, usually from 46.1 µM), hits mostly cytotoxic; 1.6% of 360,000 active;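 also: NT is the 2HG producing partner of a matched IDH1 knockdown line; nearly all actives have a fitted effect of over 55% in size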
#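 Compounds were tested in concentration-response format on HT-1080-NT cells for 48 hours at 37 degrees C. Cell viability came from CellTiter-Glo luminescence; curves were classified by r2, response magnitude and activity.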
# DT40 TDP1 CPT: growth inhibition of DT40 Tdp1-/-;hTDP1 cells with camptothecin (screen for TDP1 inhibitors) | 12% of 420,000 active | chicken DT40 Tdp1-/-;hTDP1 cells + 20 nM CPT, ATP luminescence, 48 h | AID 686979 | Potency, µM (titrated, usually from 46.2 µM), most hits filed as inhibitors; also: nearly all actives have a fitted effect of over 55% in size
#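 Chicken DT40 Tdp1-/- cells complemented with human TDP1, 400 cells/well, exposed to compounds plus 20 nM camptothecin for at least 48 h at 37 C; viability read as ATP content by CellTiter-Glo luminescence.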
# HT1080 IDH1KD tx: kills HT-1080 cells with IDH1 knockdown; Potency, µM (titrated, usually from 46.1 µM), usual class: cytotoxic; HT-1080 IDH1 knockdown viability, ATP luminescence, 48 h; AID 686971; 2% of 360,000 active
#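 HT-1080-IDH1KD cells (IDH1 knocked down), 750/well in RPMI with 5% FBS, treated with compound 48 h at 37 degrees C. Viability by CellTiter-Glo luminescence, normalised to DMSO and no-cell wells; concentration-response curves classed.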
# Numbers stand for hits; n = inactive; u = inconclusive; x = no result shown; ! = not active in a repeat. This is one part of a sample in which hits are shown more often than they occur. Unless noted, calls follow the shape of the dose curve; as a rule, active = well fitted curve in the direction sought with a large enough effect; inconclusive = small, poorly fitted or top-dose-only effect, or another doubt; inactive = no such curve, though single readings can be large; an effect the other way counts as inactive or inconclusive.
SMILES,IL-1B inflam inh,12-LOX inh,TDP1 cell noCPT,HT1080NT lethal,DT40 TDP1 CPT,HT1080 IDH1KD tx
COc1ccc(OC)c(C2C(C(=O)Nc3ccccc3)=C(C)Nc3nc4ccccc4n32)c1 (stereo not drawn),x,n,x,x,x,x
N#CC1=C(N)Oc2cc(O)ccc2C1c1ccccc1 (stereo not drawn),n,4.5µM!,u,u,n,u
Cc1ccc(-c2ccccc2)n1-c1cccnc1,x,n,x,x,x,x
Cc1cccc(C(=O)Nc2cc(-c3nc4cccnc4s3)ccc2C)c1,x,n,u,x,u,x
COC(=O)c1cnn(-c2ccc(C(=O)Nc3cccc(Cl)c3C)cc2)c1N,x,n,x,x,x,x
CCn1cnnc1-c1nn(C)c2c1CN(C(=O)CN1CCCCCC1)CC2,x,n,x,x,x,x
OC1(c2ccc(Cl)c(C(F)(F)F)c2)CCN(CCCC(c2ccc(F)cc2)c2ccc(F)cc2)CC1,x,u,3µM,x,2.7µM,x
O=c1c2ccccc2nc(N2CCN(c3cccc(Cl)c3)CC2)n1-c1ccccc1,x,n,2.91µM,x,3.66µM,x
Cc1cccc(NC(=O)N2CC3CN(C)CC(C2)O3)c1,x,n,x,x,x,x
Cc1ccc(NC(=O)C2C(C(=O)O)C3C=CC2C32CC2)cc1 (stereo not drawn),n,n,n,n,n,n
O=C(NCc1ccc(F)cc1)c1cc(S(=O)(=O)N2CCCCC2)ccc1Cl,n,n,n,n,n,n
O=C(Nc1nc(-c2ccccn2)cs1)c1cc(S(=O)(=O)N2CCOCC2)ccc1F,n,u,2.3µM,u,2.6µM,u
COc1ccc(NC(=O)c2ccc(O)c(Cl)c2)c(OC)c1,x,n,x,x,x,x
COc1ccc(CNC(C)=O)cc1,x,n,x,x,x,x
CC(Nc1nc(-c2ccc3c(c2)NC(=O)CO3)cs1)c1ccccc1 (stereo not drawn),u,u,25.9µM,u,18.4µM,u
CCN(CC)S(=O)(=O)c1cccc(NC(=O)CSc2nc3ccccc3[nH]2)c1,-57.3,n,16.4µM,n,23.1µM,n
Oc1ccc(Nc2nc(-c3ccccc3)nc3ccccc23)cc1,-94,x,u,u,u,u
O=C(Nc1cccc(Cl)c1)c1cc(S(=O)(=O)N2CCCc3ccccc32)ccc1F,x,u,4.1µM,x,10µM,x
Cc1ccc(Cl)c(NC(=O)COC(=O)c2ccccc2C(=O)c2ccc(Cl)c([N+](=O)[O-])c2)c1Cl,-105,n,10µM,u,n,u
Cc1nn(C)cc1C(=O)Nc1cc(Oc2ccc(Cl)cc2)cc([N+](=O)[O-])c1,n,n,u,n,u,n
COc1ccc(C(=O)/C(=C\c2cccc(Cl)c2)c2nc3ccccc3o2)cc1,x,n,x,x,x,x
COc1ccc(C2C(C#N)=C(N)SC(N)=C2C#N)cc1OC,n,u,n,n,n,n
c1csc(-c2noc(CNc3ccc(-n4cnnn4)cc3)n2)c1,x,n,x,x,x,x
COc1ccc(NC(=O)c2ccco2)cc1NC(=O)c1ccccc1F,n,n,n,n,n,n
COc1ccccc1N1CCN(C(=O)C2CCN(S(=O)(=O)c3cccs3)CC2)CC1,x,n,21µM,x,16µM,x
SMILES,IL-1B inflam inh,12-LOX inh,TDP1 cell noCPT,HT1080NT lethal,DT40 TDP1 CPT,HT1080 IDH1KD tx
NC(=O)C1(NC(=O)c2ccc(I)cc2)CCCCC1,x,n,x,x,x,x
CC(C)OC(=O)c1ccc(NC(=O)CSc2cn[nH]c(=O)n2)cc1,x,n,x,x,x,x
C#CCOC(=O)Nc1cnccc1C(F)(F)F,n,n,n,n,n,n
C=CCOC(=O)Cn1cnc2c(sc3nc(C)cc(C)c32)c1=O,-70.9,n,n,n,n,n
COc1cc(Br)c2cc(C(=O)O)[nH]c2c1OC,x,n,x,x,x,x
CC[N+](CC)(CC)CCOc1ccc(/C=C\c2ccccc2)cc1,x,n,2.1µM,x,2.7µM,x
CCNC(=O)c1cc2c(c(-c3cccc(-c4cccnc4)c3)n1)[C@H](CCO)N(S(C)(=O)=O)C2,n,n,4.11µM,u,4.61µM,2.31µM
Cc1ccsc1CN(C)C(=O)C1CCCN(C2CCN(C(=O)C3CC3)CC2)C1 (stereo not drawn),x,n,x,x,x,x
CN(C)c1ccc(C2C=C(c3ccccc3)Nc3nnnn32)cc1 (stereo not drawn),x,n,18.4µM,x,u,x
CN1Cc2ccc(N3CCOCC3)nc2C(C)(C(=O)NCCCn2ccnc2)C1 (stereo not drawn),x,n,x,x,x,x
O=C(c1cccnc1Cl)N(Cc1ccccc1)Cc1ccccc1,-67.2,n,9.2µM,n,u,n
CCNc1ccc(S(=O)(=O)N2CCOCC2)cc1NCC(=O)Nc1cccc(Br)c1,n,n,2.6µM,n,7.3µM,n
O=C(Nc1cccc(S(=O)(=O)N2CCCCC2)c1)c1cc(=O)[nH]c2ccccc12,u,n,18.4µM,n,23.1µM,n
CNc1ccc(/C=C2\COc3ccccc3C2=O)cc1[N+](=O)[O-],n,n,12µM,n,u,n
Cc1ccc(-c2nc(N)nc(N)n2)c(C)c1,n,n,n,n,n,n
O=S(=O)(c1c(Cl)cccc1Cl)N1CCNCC1,x,n,x,x,x,x
CCc1ccc(Nc2n[n+](-c3ccccc3)c(-c3cccc(C)c3)s2)cc1,n,u,5.8µM,n,7.3µM,n
COc1ccc(C(CNc2ccc(S(=O)(=O)N3CCN(C)CC3)cc2[N+](=O)[O-])N(C)C)cc1 (stereo not drawn),n,n,21µM,n,n,n
COC(=O)c1cnc2c(c1)n(CCCn1cnnn1)c(=O)n2C1CCCCC1,x,n,x,x,x,x
CC(C)OCCCn1c(SCc2cccc(Br)c2)nc2c(sc3ccccc32)c1=O,x,n,n,x,n,x
CC(=O)c1ccc(-c2cnc3c(NC=O)cc(-c4ccc(C(=O)N5CCOCC5)cc4)cn23)cc1,n,n,21µM,u,16µM,u
CCOCCCNc1nc2c(c(=O)n(C)c(=O)n2C)n1Cc1ccc(Cl)cc1Cl,x,n,x,x,x,x
OCc1n[nH]c2c1CN(Cc1cccc(OCC(O)CN3CCOCC3)c1)CC2 (stereo not drawn),x,n,x,x,x,x
Cc1ccc(NC(=O)COC(=O)CCn2c(C)csc2=O)c([N+](=O)[O-])c1,n,n,n,n,n,n
Cc1oc(-c2nc(C#N)c(NCc3cccnc3)o2)cc1S(=O)(=O)N1CCCCCC1,x,n,x,x,x,x
